Sampled rows, rich in hits. Any-hit rate of the full collection: about 1.2%.
gsp antagonist – qHTS for Antagonists of gsp, the Etiologic Mutation Responsible for Fibrous Dysplasia/McCune-Albright Syndrome: qHTS; gsp-mutant cells, cAMP HTRF, 30 min; Potency, µM (titrated, usually from 76.9 µM), usual class: inhibitors; hit rate 0.4% among 340,000; AID 624288, 2012; calls by dose curve; cell line not stated here;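 note: intracellular cAMP measured with PDE inhibitor Ro 20-1724 present during compound exposure; nearly all actives have a fitted effect of over 65% in size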
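HTRF cAMP read-out (cAMP-d2 plus anti-cAMP antibody-K in lysis buffer, 30 min RT). Before lysis, cells are exposed to compounds with […] for 30 min at 37C in DPBS containing Ca/Mg, BSA and Tween 20.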
RXFP1 antagonist – qHTS Assay for Antagonists of the Relaxin Receptor RXFP1. HEK293-RXFP1, relaxin-stimulated cAMP HTRF, 30 min; hits give low values. activity change, negative = inhibition, % at 57.5 µM. hit rate 0.59% among 350,000. AID 1259400, 2018;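 active = activity change of -60% or lower, but not beyond a set lower limit; inconclusive = change between -60% and -40%, or beyond the set limit; inactive = change above -40%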
Target sequence (Q9HBX9 whole entry, looked up): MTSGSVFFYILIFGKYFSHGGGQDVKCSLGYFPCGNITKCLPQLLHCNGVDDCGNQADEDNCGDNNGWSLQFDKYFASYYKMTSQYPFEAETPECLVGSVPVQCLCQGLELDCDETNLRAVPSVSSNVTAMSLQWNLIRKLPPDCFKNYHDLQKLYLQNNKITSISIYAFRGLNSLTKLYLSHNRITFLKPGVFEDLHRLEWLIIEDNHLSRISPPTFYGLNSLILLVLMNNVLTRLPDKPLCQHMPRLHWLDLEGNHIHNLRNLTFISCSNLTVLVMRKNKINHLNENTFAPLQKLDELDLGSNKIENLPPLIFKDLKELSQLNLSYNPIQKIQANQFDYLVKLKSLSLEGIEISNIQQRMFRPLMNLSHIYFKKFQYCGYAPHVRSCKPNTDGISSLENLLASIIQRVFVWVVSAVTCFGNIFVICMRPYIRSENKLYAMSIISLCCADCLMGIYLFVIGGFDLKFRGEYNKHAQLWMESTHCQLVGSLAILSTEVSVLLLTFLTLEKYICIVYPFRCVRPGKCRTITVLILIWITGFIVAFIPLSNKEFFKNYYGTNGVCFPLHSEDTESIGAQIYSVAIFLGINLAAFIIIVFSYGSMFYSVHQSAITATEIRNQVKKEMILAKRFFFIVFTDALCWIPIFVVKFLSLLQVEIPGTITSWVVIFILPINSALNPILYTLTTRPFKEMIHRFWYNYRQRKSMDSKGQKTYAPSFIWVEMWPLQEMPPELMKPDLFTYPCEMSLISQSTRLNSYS
Akt phos inh – HTS Assay for Inhibitors of Akt Phophorylation: Primary Screen | Neuro2A IGF-stimulated pAkt S473 HTRF, 20 min; hits give low values | activity change, % for hits at 50 µM | hit rate 0.32% among 360,000 | AID 651550, 2012; in the data active = activity change below about -80%; inconclusive = mostly about -51% to -80%
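Neuro2A cells in DMEM with 0.5% FBS, overnight at 37 deg C, given compound at single 50 µM final, then IGF (6 nM final) for 20 min at 37 deg C. Lysed; phospho-Akt Ser473 by HTRF after 24 h, 665/615 ratio.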
RXFP1 agonist – qHTS Assay for Agonists of the Relaxin Receptor RXFP1; HEK293T-RXFP1 cAMP TR-FRET, 30 min; response scale: percent of porcine relaxin response, buffer zero; Potency, µM (titrated, usually from 57.5 µM), hits mostly activators; hit rate 0.3% among 370,000; AID 2676, 2010; active = well fitted activation curve with a large enough effect; inconclusive = small, poorly fitted or top-dose-only effect; note: nearly all actives have a fitted effect of over 60% in size
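HEK293T cells stably expressing RXFP1 were pretreated with the PDE4 inhibitor Ro 20174, exposed to compounds for 30 min at 37C, lysed, and cAMP was read by TR-FRET. Data normalized to buffer (basal) and 29 nM porcine relaxin (100%).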
gsp agonist – qHTS for Agonist of gsp, the Etiologic Mutation Responsible for Fibrous Dysplasia/McCune-Albright Syndrome: qHTS; gsp mutant cells, cAMP HTRF, 30 min; Potency, µM (highest dose often 76.9 µM), hits mostly activators; hit rate 0.13% among 340,000; active = well fitted activation curve with a large enough effect; inconclusive = small, poorly fitted or top-dose-only effect, or another doubt; inactive = no such curve, though single readings can be large or run the other way; cell line not stated here;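 note: phosphodiesterase inhibitor Ro 20-1724 added with compounds to block cAMP breakdown; nearly all actives have a fitted effect of over 60% in size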
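Cells in DMEM/10% FBS with G418 were pretreated with compounds in DMSO plus […] (300 uM stock) for 30 min at 37C. cAMP was measured by HTRF (cAMP-d2 plus anti-cAMP antibody-K) after 30 min at room temperature.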
Large screens that a line does not name were inactive.

COc1cccc(N2CCN(CC(=O)Nc3nc4c(s3)CC(C)CC4)CC2)c1 (centres undefined)	Akt phos inh -89%, gsp agonist inconclusive
COc1ccc(NC(=O)CC2C(=O)N(c3ccc(F)cc3)C(=O)N2Cc2ccco2)cc1 (centres undefined)	none (no result: gsp antagonist, Akt phos inh, gsp agonist)
Cc1cc2nc(-c3ccc(SCC(=O)N4CCN(C(=O)c5ccco5)CC4)nc3)[nH]c2cc1C	Akt phos inh -94%, gsp agonist inconclusive
NC[C@H]1O[C@H](O[C@H]2[C@H](O[C@@H]3O[C@H](CO)[C@@H](O)[C@H]3O)C(O)[C@H](N)C[C@@H]2N)[C@H](N)[C@@H](O)[C@@H]1O (some centres undefined)	none (no result: gsp antagonist, Akt phos inh, RXFP1 agonist, gsp agonist)
CN(Cc1ccccc1)C(=O)CN1CCN(C(c2ccccc2)c2ccccc2)CC1	RXFP1 antagonist -81
CCCc1nnc(NC(=O)c2cc(=O)c3ccccc3o2)s1	none (no result: gsp antagonist, Akt phos inh, gsp agonist)
COc1ccccc1CNC(=O)c1cc2cccc3c2n1CCS3	none (no result: gsp antagonist, Akt phos inh, gsp agonist)
C=CCNC(=O)c1ccccc1NC(=O)c1ccc(Cl)c(S(=O)(=O)Nc2ccccc2)c1	Akt phos inh -88%
Cc1ccc(S(=O)(=O)Nc2ccccc2C(N)=O)cc1	none
Cc1nnc(-c2cccc(Br)c2)c2cn(-c3ccccc3Cl)nc12	RXFP1 antagonist -64
CCOc1cccc(-c2c(C(=O)N/N=C/c3ccsc3)nnn2-c2nonc2N)c1	RXFP1 antagonist -61
COc1ccc(C)cc1NC(=O)NCc1ccc2c(c1)CCN2C(=O)c1ccccc1	none (no result: gsp antagonist, Akt phos inh, gsp agonist)
CC(C)[C@H](NC(=O)c1ccccc1)C(=O)OCC(=O)/C=C1/N(C)c2ccccc2C1(C)C	gsp antagonist 35µM
COc1ccc(CCNC(=O)c2nc(SCc3ccc(C)cc3)ncc2Cl)cc1OC	none (no result: gsp antagonist, Akt phos inh, gsp agonist)
COc1cccc(C2CC(=O)Nc3c2c(=O)[nH]c2nc4ccccc4n32)c1 (centres undefined)	none (no result: gsp antagonist, RXFP1 antagonist, Akt phos inh, gsp agonist)
Cc1ccc(NC(=O)CSc2nc(=O)n3cc(C)ccc3n2)c(C)c1	gsp agonist inconclusive
Cc1cccc(-c2cccc(NC(=O)C3CCCN(C(=O)c4csc(C)n4)C3)c2)c1 (centres undefined)	gsp antagonist 35µM, gsp agonist inconclusive
O=C(NCc1cccc(Cl)c1)c1cc(COc2ccc3ncccc3c2)on1	gsp antagonist 35µM
CN1CCN(C(=O)C2=C[C@@H](c3ccc(C(F)(F)F)cc3)C[C@@H](OCCCCO)O2)CC1	none (no result: RXFP1 antagonist, gsp agonist)
O=C(Nc1ccc2c(c1)OCCO2)C1CCCN1S(=O)(=O)c1ccc(Cl)cc1 (centres undefined)	Akt phos inh -111%
CN(C)C(=O)c1ccc(N=Nc2c(O)c3ccccc3[nH]c2=O)cc1	none (no result: RXFP1 agonist)
Cc1cc(C)cc(N(CC(=O)NCc2ccco2)C(=O)c2snc(C(N)=O)c2N)c1	RXFP1 antagonist -60
O=C(O)c1ccc(N2C(=O)c3cccc4c(C(=O)O)ccc(c34)C2=O)cc1	RXFP1 agonist inconclusive, gsp agonist 20µM
S=c1[nH]nc(-c2cccc(Br)c2)o1	Akt phos inh -108%, RXFP1 agonist inconclusive, gsp agonist inconclusive
CC(C)CN1C(=O)c2ccc(C(=O)Nc3ccncc3)cc2C1=O	gsp antagonist 28µM
COC(=O)C(C)Sc1ccc2nnc(-c3ccccc3)n2n1 (centres undefined)	RXFP1 agonist 25µM, gsp agonist 10µM
Cc1ccc(S(=O)(=O)Nc2ccccc2C=Nc2cccc(C)c2C)cc1	RXFP1 antagonist -66
Brc1ccc2c(c1)OCCOCCOc1cc(Br)ccc1OCCOCCOCCO2	gsp antagonist 50µM
CN(C)CCCN(C(=O)c1ccc2c(c1)CCCC2)c1nc2c(F)cccc2s1	RXFP1 antagonist -74
CCN(C(=O)c1cnc(N2CCOCC2)c2ccccc12)c1cc(C)ccc1C	none (no result: gsp antagonist, Akt phos inh, gsp agonist)
C[C@H]1c2cccc(O)c2C(O)=C2C(=O)C3(O)C(O)=C(C(N)=O)C(=O)[C@@H](N(C)C)[C@@H]3[C@@H](O)[C@@H]21 (some centres undefined)	none (no result: RXFP1 antagonist, gsp agonist)
CCOC(=O)C(O)c1ccccc1 (centres undefined)	none (no result: gsp antagonist, Akt phos inh, RXFP1 agonist, gsp agonist)
Cc1ccc2nc(-c3ccccc3)cc(C(=O)N(C)CC(=O)Nc3ccccc3Br)c2c1	gsp antagonist inconclusive, RXFP1 antagonist -75
N#CC(C#N)C(c1ccsc1)c1c(-c2ccccc2)[nH][nH]c1=O (centres undefined)	Akt phos inh -108%
CN1C(=O)CC(C)(c2ccccc2)C1=O (centres undefined)	none (no result: gsp antagonist, Akt phos inh, RXFP1 agonist, gsp agonist)
O=C1c2cccc(O)c2C(=O)c2c(O)cccc21	none (no result: gsp antagonist, Akt phos inh, gsp agonist)
O=C(N/N=C/c1ccc(-c2ccccc2)o1)c1ccccc1O	RXFP1 antagonist -85, gsp agonist inconclusive
CCCCNc1cc(=O)n(C)c(=O)n1C	none
Brc1cc2c(cc1Br)OCCOCCOCCOCCO2	none
CCCN1CCN(C(=O)c2cc3c(s2)-c2ccccc2OC3)CC1	RXFP1 agonist 18µM (no result: RXFP1 antagonist)
COc1cc(/C=C2\SC(=S)N(Nc3ncc(C(F)(F)F)cc3Cl)C2=O)ccc1O	RXFP1 antagonist -74
O=C(Nc1ccc(Br)cc1)N1CCCCCCC1	Akt phos inh -110%
S=c1nc(NCc2ccc3c(c2)OCO3)c2ccccc2[nH]1	gsp antagonist inconclusive
NC(=O)c1ccc(N2CCN(c3ccc(O)cc3)CC2)c([N+](=O)[O-])c1	RXFP1 antagonist inconclusive
Cc1ccc2c(c1)nnn2C1CCN(C(=O)NCc2ccccc2)CC1	RXFP1 antagonist inconclusive
Cc1cc(C)cc(N(CC(=O)NCc2ccc(F)cc2)C(=O)c2snc(C(N)=O)c2N)c1	none
CCOC(=O)c1nnn(-c2nonc2N)c1-c1ccc(Cl)cc1	none
COC(=O)c1ccccc1NC(=O)C1=C(C)C(=O)OC12CCC(C)CC2 (centres undefined)	none (no result: gsp antagonist, Akt phos inh, gsp agonist)
Cc1ccccc1-c1nc(CS(=O)(=O)CC(=O)NC2CC2)c(C)o1	RXFP1 antagonist -78
CCN(CC)c1ccc(/C=C2\SC(=O)N(C(C)C)C2=O)o1	RXFP1 antagonist -83
Cc1ccc(CSc2cn(CC(=O)N3CCCCCC3)c3ccccc23)cc1	none (no result: gsp antagonist, Akt phos inh, gsp agonist)
CCC(Oc1ccccc1)C(=O)Nc1cc(-c2ccccc2OC)nn1-c1ccccc1 (centres undefined)	none (no result: gsp antagonist, RXFP1 antagonist, Akt phos inh, gsp agonist)
CC(NCC(O)COCCC12CC3CC(CC(C3)C1)C2)c1ccccc1 (centres undefined)	RXFP1 antagonist -62, gsp agonist inconclusive
Cc1cc(-c2ccc(S(=O)(=O)Nc3ccc(Cl)cc3C)cc2)on1	none (no result: gsp antagonist, Akt phos inh, gsp agonist)
COc1ccc(C2CC(=O)Nc3c2c(=O)n(C)c2nc4ccccc4n32)cc1 (centres undefined)	none (no result: gsp antagonist, RXFP1 antagonist, Akt phos inh, gsp agonist)
CCOc1ccc(Cn2c(=O)sc3ccccc32)cc1	gsp agonist inconclusive
CN(C)c1ccc(C(C#N)c2ccc(Cl)cc2)nn1 (centres undefined)	none
